# Rows were chosen to be rich in hits. Some 5.6% of all compounds tested hit in one or more screens of this group.
# PHOSPHO1 inh = PubChem AID 1565; Phosphoethanolamine/phosphocholine phosphatase (Homo sapiens), Q8TCT1; recombinant PHOSPHO1, absorbance phosphatase assay; inhibition, % at 13.3 µM; actives 1.1% (n = 290,000); in the data active = inhibition above about 60%
# Target sequence (Q8TCT1 whole entry, looked up): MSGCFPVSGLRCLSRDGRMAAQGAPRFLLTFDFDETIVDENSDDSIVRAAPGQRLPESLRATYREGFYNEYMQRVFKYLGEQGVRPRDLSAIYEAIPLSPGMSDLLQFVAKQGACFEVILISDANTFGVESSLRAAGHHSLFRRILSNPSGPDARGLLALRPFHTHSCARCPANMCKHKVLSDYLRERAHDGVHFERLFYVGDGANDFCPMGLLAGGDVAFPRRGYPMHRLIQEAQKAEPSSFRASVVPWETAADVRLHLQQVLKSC
# H9c2 protect = cardioprotection against H2O2-induced cell death, primary screen, uHTS, H9c2 cells, ATPLite luminescence | H9c2 cardiomyocytes, H2O2 injury protection, 2 h | protection from H2O2 cell death, % at 20 µM | actives 0.63% (n = 360,000) | AID 588492, 2011;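 active = compounds giving at least 50% protection of heart cells from peroxide-induced death in the single-dose screen, raw or plate-pattern-corrected value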;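 note: 0% = DMSO wells with peroxide and 100% = DMSO wells without peroxide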
# M18AAP inhibitor = PfM18AAP inhibitors, malaria aminopeptidase, primary screen, biochemical, QFRET, recombinant enzyme; M18 aspartyl aminopeptidase (Plasmodium falciparum 3D7); H-Glu-NHMec fluorogenic cleavage; inhibition, % at 7.35 µM; actives 1.2% (n = 290,000); AID 1822, 2009;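 active = inhibition above the campaign mean inhibition over all tested compounds plus 3 SD, cut at about 28% in these data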;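 note: 0% = plate median of test compound wells and 100% = 2 mM ZnCl2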
# ALR H2O2 inh = inhibitors of human ALR sulfhydryl oxidase, primary screen, biochemical, H2O2 detection, HRP-luminol luminescence, single point; FAD-linked sulfhydryl oxidase ALR (Homo sapiens), P55789; purified ALR, DTT oxidation; inhibition, % (test concentration not listed); actives 3.8% (n = 290,000); AID 485317, 2010;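 active = mean replicate inhibition above about 79%, with every replicate also reaching it, limit read from the data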
# Target sequence (P55789 whole entry, looked up): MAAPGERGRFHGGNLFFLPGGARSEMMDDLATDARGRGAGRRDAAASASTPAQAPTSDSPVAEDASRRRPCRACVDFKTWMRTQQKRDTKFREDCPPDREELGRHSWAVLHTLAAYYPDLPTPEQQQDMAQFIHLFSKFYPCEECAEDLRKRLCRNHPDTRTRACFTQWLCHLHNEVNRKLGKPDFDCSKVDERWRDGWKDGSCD
# PfG6PD inh = PfG6PD enzyme inhibitors, primary screen, biochemical, fluorescence intensity, uHTS | glucose-6-phosphate dehydrogenase-6-phosphogluconolactonase (Plasmodium falciparum 3D7) | PfGluPho enzyme, NADPH resazurin-diaphorase fluorescence | inhibition, % at 20 µM | actives 0.78% (n = 350,000) | AID 504690, 2011;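 active = inhibition reaching at least a set limit at 20 µM in the primary screen, cut at about 59% in these data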;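 note: 0% = DMSO wells with substrate and 100% = DMSO wells lacking glucose-6-phosphate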
# Numbers without * were called inactive; . = no result shown.
SMILES,PHOSPHO1 inh,H9c2 protect,M18AAP inhibitor,ALR H2O2 inh,PfG6PD inh
O=C(O)c1cccc(COc2cccc3ccccc23)c1,.,-2,.,-25,-15
CCOC(=O)Cc1csc(NC(=O)CSc2nc(=O)[nH]c3c2CCCC3)n1,.,-5,.,96*,8
O=C1Nc2ccc(Br)cc2/C1=C/c1ccc(C(=O)O)cc1,.,.,11,2,.
COC(=O)Cc1[nH]n(-c2nc3ccccc3s2)c(=O)c1C(C)=O,24,-8,-1,98*,-5
CCN1CCN(c2ccc(N=Cc3ccc(O)cc3O)cc2)CC1,37,5,-4,99*,33
COc1ccc(N2CCN(C(=O)CCNC(=O)Cn3ccc4ccccc4c3=O)CC2)cc1,-23,-4,11,85*,21
CC(C)(C)c1ccc(S(=O)(=O)/N=C2\C=C(NS(=O)(=O)c3ccccc3)C(=O)c3ccccc32)cc1,27,-14,-3,31,5
CCCn1c(=O)c2ccccc2n2c(SCC(=O)c3cc(C)n(CC4CCCO4)c3C)nnc12 (stereo unspecified),66*,.,.,.,.
Cc1cc(OCC(=O)NC2CC(C)(C)NC(C)(C)C2)c(C)cc1Br,28,4,0,-3,9
CCCCCCC(=O)Nc1nc(C)c(-c2csc(Nc3cc(Cl)ccc3C)n2)s1,-79,-4,-4,-6,22
O=C1NC[C@H](c2ccccc2)OC(=O)[C@@H](Cc2ccc(F)cc2)CC/C=C/C[C@H]1CC(=O)N(CCO)Cc1ccccc1,.,86*,.,-7,-5
COCCC(=O)N1CCC(Oc2ccc(C(=O)N3CCC(N(C)C)C3)cc2)CC1 (stereo unspecified),16,-1,-2,-48,4
Cc1cc(C(=O)CSc2nnc(-c3ccccc3)n2Cc2ccc3c(c2)OCO3)c(C)n1C,95*,7,26,6,16
CCN(Cc1ccccc1)C(c1cc2cc(C)cc(C)c2[nH]c1=O)c1nnnn1CCOC (stereo unspecified),3,1,6,-11,-2
Cn1c(=O)oc2cc(S(=O)(=O)Nc3ccc(O)cc3)ccc21,19,-2,-4,99*,4
CCc1nnc(NS(=O)(=O)c2ccc(NC(=O)/C=C/c3ccc(F)cc3)cc2)s1,23,2,0,98*,-3
CSCCNC(=O)C1(C)CCN1C(=O)C/C=C/c1ccccc1 (stereo unspecified),.,9,.,.,.
CN(CCOc1ccccc1)C(=O)C1CCC(=O)N(CCCN2CCCC2=O)C1 (stereo unspecified),26,7,-5,-6,-10
Cc1ccccc1-c1nc(CS(=O)(=O)CC(=O)NCCCN2CCN(C)CC2)c(C)o1,12,4,1,-4,5
COc1ccnc(Oc2ccc(F)cc2)c1C(=O)N/C=N/OCc1ccc(F)cc1Cl,3,28,3,-2,1
CCN(c1ccccc1)S(=O)(=O)c1ccc2c(c1)C(C)(C)C(=O)N2C,31,16,-4,13,8
O=C(NNC(=O)c1ccccc1Cl)c1cccs1,23,13,-2,-1,-23
Cn1c(=O)[nH]c(=O)c2c1nc(N(CCO)Cc1ccccc1)n2CCCc1ccccc1,-11,52*,2,.,14
Fc1ccc(NC(=S)Nc2ccc3nccnc3c2)cc1,44,62*,6,8,52
O=C(Nc1cccc(NC(=O)c2ccc(-c3cccc(Br)c3)o2)c1)c1ccco1,-26,60*,-15,0,12
SMILES,PHOSPHO1 inh,H9c2 protect,M18AAP inhibitor,ALR H2O2 inh,PfG6PD inh
Cc1cccc(NC(c2ccc(O)cc2)c2ccc3ccc(C)nc3c2O)n1 (stereo unspecified),63*,92*,19,-38,-9
Cc1cccc(C=Nc2ccc3c4c(cccc24)CC3)c1O,4,5,-4,-16,24
CC(C)COCC(O)CCC(=O)NNC(=S)Nc1ccccc1 (stereo unspecified),-1,4,16,93*,17
Cc1ccc(/C(N)=N/OC(=O)c2cccs2)cc1,-10,-14,1,86*,16
CCCCNC(=S)Nc1ccc(SC(F)F)cc1,-25,-23,-5,98*,-9
CC(Sc1nc(N)cc(=O)[nH]1)C(=O)Nc1ccc(N2CCOCC2)cc1 (stereo unspecified),.,2,.,.,13
O=c1c2ccc(Cl)cc2[nH]c(=S)n1CCCN1CCOCC1,0,14,-4,95*,2
Cc1cccc(-c2nc(CS(=O)CC(=O)N3CCN(C)CC3)c(C)o2)c1 (stereo unspecified),-2,-3,-9,99*,11
CCOc1ccc(C(=O)NCC(c2ccco2)N2CCOCC2)cc1 (stereo unspecified),.,6,.,-8,5
CCN1C(=O)/C(=C2/C=CC=CN2C)SC1=S,-42,-3,-11,99*,-4
CNC(=S)Nc1ccc(C)cc1,-11,3,7,0,4
C=CCn1c(SCC(=O)OC)nc2sc3c(c2c1=O)CCN(C)C3,7,.,-6,99*,.
CCOc1ccc(NC(=O)c2cc3c(=O)n(C)c4ccccc4c3n2C)cc1,-1,66*,-12,-18,4
O=S(=O)(Cc1ccccc1)N=Nc1c(O)[nH]c2ccc(Br)cc12,65*,-8,0,-2,-15
S=c1[nH]nc(CCc2ccc(Cl)cc2)o1,21,6,10,38,18
Oc1c(Br)cc(Br)cc1C=Nc1cccnc1,26,52*,30*,.,24
CCn1c(SCC(=O)NCc2ccco2)nnc1C1CCCC1,.,4,4,-2,9
CN(C)c1ccc(C(=O)c2ccccc2C(=O)O)c(O)c1,32,1,2,-6,-10
CN(C)CCCNC(=S)Nc1ccc(Oc2ccccc2)cc1,2,0,-5,93*,23
CCOC(=O)C1=C(C)NC(=O)NC1c1ccc([N+](=O)[O-])o1 (stereo unspecified),2,-1,-5,-26,5
O=C(CNC(=O)c1nc[nH]c1C(=O)NCC(=O)OCc1ccccc1)OCc1ccccc1,21,96*,-6,4,-4
NC(=O)CSc1cn(CCNC(=O)c2cccs2)c2ccccc12,31,6,.,98*,22
Cc1ccc(CNC(=O)C2CCCN(c3ncnc4c3nc3n4CCCCC3)C2)cc1 (stereo unspecified),17,3,-5,-5,6
O=C(NC(=S)Nc1ccc2[nH]c(=O)[nH]c2c1)c1ccccc1Cl,10,0,8,.,8
CNc1nc2ccccc2n1CC(=O)c1ccccc1,15,-3,-9,41,-9
CCOc1ccccc1N1CCN(C(=O)C(F)(F)F)CC1,9,9,-8,22,-1
O=C(Nc1ccc(O)cc1)c1cc(S(=O)(=O)N2CCCC2)ccc1Cl,10,-5,3,99*,3
Cc1ccc(S(=O)(=O)N2CCOCC2)cc1C(=O)OCC(=O)NC1CCCC1,.,3,.,3,-7

# Screening results from PubChem BioAssay.
